Source: PubChem BioAssay
This is a sample that favours compounds with a hit; in the whole collection about 6.3% have one here.
TIM10 inh: growth inhibitors of isogenic TIM10 control yeast, primary screen, counter-screen for tim10-1 yeast inhibitor project, luminescence, uHTS | S. cerevisiae TIM10 strain growth, BacTiter-Glo luminescence, 24 h | inhibition, % at 10 µM | 1.4% of 330,000 active;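 active means inhibition of 40% or more at the single tested concentration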;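 further: wild-type TIM10 isogenic control strain grown at permissive 25 °C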
MPTP block: mitochondrial permeability transition pore inhibitors, primary screen, biochemical, isolated mouse mitochondria, absorbance. inhibition, % at 10 µM. Ca2+ swelling absorbance, 30 min. 1.4% of 360,000 active;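 active means inhibition of 50% or more, scaled per plate between neutral and stimulator controls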;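 further: 0% = DMSO wells given calcium and 100% = 1 mM EGTA wells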
tim23-1 inh: growth inhibitors of tim23-1 mutant yeast, primary screen, luminescence, uHTS. inhibition, % at 20 µM. S. cerevisiae tim23-1 growth, BacTiter-Glo luminescence, 24 h. 1.3% of 330,000 active;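 active means growth inhibition of the mutant yeast at or above 50%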;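 further: temperature-sensitive mutant grown at 25 °C; plate controls were DMSO-treated mutant yeast for no effect and medium wells lacking yeast for full effect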
Mdm2 MdmX PPI: inhibitors of human Mdm2-MdmX association, primary screen, cell-based, luminescence, split luciferase, SaOS-2, uHTS; Protein Mdm4 (Homo sapiens) + E3 ubiquitin-protein ligase Mdm2 (Homo sapiens), …; SaOS-2 split-luciferase Mdm2/MdmX complementation; inhibition, % at 8 µM; 3% of 330,000 active; AID 485346, 2010;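 active means inhibition of at least 50% at 8 µM in the primary screen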
Target sequence (O15151 whole entry, looked up): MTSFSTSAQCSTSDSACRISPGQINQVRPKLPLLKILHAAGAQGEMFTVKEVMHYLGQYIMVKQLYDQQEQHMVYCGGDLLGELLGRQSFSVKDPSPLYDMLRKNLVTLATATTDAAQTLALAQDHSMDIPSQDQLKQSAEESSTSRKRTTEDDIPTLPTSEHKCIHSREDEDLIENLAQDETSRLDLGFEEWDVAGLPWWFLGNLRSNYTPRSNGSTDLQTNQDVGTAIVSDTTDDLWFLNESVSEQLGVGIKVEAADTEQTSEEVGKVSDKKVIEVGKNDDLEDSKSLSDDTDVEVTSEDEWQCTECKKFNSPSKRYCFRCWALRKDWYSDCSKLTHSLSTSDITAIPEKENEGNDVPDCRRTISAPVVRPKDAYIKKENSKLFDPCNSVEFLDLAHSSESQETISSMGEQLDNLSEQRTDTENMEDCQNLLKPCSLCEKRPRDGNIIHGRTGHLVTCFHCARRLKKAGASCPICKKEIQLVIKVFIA
Target sequence (Q00987 whole entry, looked up): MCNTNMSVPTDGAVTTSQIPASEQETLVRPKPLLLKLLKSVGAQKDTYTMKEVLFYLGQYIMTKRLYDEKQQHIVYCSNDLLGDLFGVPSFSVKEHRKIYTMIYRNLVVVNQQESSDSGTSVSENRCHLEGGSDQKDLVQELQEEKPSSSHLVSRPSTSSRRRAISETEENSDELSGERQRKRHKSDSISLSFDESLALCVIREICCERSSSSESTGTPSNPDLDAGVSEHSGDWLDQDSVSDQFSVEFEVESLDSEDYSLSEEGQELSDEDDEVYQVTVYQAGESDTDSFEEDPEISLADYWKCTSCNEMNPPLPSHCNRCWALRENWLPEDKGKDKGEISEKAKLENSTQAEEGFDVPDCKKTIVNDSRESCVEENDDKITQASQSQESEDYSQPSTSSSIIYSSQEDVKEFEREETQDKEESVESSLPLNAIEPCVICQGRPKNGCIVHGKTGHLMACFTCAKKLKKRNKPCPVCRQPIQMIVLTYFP
tim10-1 inh: growth inhibitors of tim10-1 mutant yeast, primary screen, luminescence, uHTS; S. cerevisiae tim10-1 ts strain growth, BacTiter-Glo, 24 h; inhibition, % at 20 µM; 2.2% of 330,000 active; AID 463190, 2010;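 active means inhibition of at least 40%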;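 further: mutant grown at 25 °C; 0% = DMSO wells with yeast and 100% = wells holding no yeast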
tim10-1 confirm: growth inhibitors of tim10-1 mutant yeast, confirmation, single concentration, luminescence, S. cerevisiae. S. cerevisiae tim10-1 ts strain growth, BacTiter-Glo, 24 h. 56% of 7,400 active. inhibition, % at 20 µM. shares compounds with tim10-1 inh;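 active means inhibition of yeast growth at or above a set limit in either of two repeat tests at 20 µM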;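 further: tim10-1 mutant grown at permissive 25 °C to find synthetic lethal compounds; 0% = DMSO yeast wells and 100% = medium wells without yeast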
TIM10 conf: growth inhibitors of wild-type TIM10 yeast, confirmation, counter-screen for tim10-1 synthetic lethality project, single concentration, luminescence, S. cerevisiae. inhibition, % at 10 µM. 63% of 4,600 active. S. cerevisiae tim10 strain growth, BacTiter-Glo luminescence, 24 h. AID 463215, 2010. shares compounds with TIM10 inh;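 active means inhibition of yeast growth at or above a set limit in either of two replicates at 10 µM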;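 further: this counterscreen used the strain with wild-type TIM10; 0% = yeast with DMSO and 100% = medium wells lacking yeast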
tim23-1 confirm: tim23-1 mutant yeast growth inhibitors, confirmation, luminescence, single concentration. shares compounds with tim23-1 inh. 83% of 4,400 active. inhibition, % at 20 µM. S. cerevisiae tim23-1 growth, BacTiter-Glo luminescence, 24 h;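 active means inhibition above about 39% in either of two replicate wells at 20 µM, limit read from the data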;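 further: temperature-sensitive tim23-1 mutant grown at 25 °C; 0% = DMSO wells with yeast and 100% = medium wells without yeast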
The depositor's hits bear a star; . = no result given.

SMILES	TIM10 inh	MPTP block	tim23-1 inh	Mdm2 MdmX PPI	tim10-1 inh	tim10-1 confirm	tim23-1 confirm	others
Cc1ncoc1C(=O)Nc1ncc([N+](=O)[O-])s1	-3	-1	7	-7	23	.	.
O=[N+]([O-])c1cc(/C=N/Nc2nc(N3CCCCC3)nc(N3CCCCC3)n2)ccc1O	52*	-8	50*	-12	49*	39*	52*	TIM10 conf=-5
COc1ccc(S(=O)(=O)n2nc(-c3cc(OC)c(OC)c(OC)c3)cc2N)cc1OC	4	0	10	29	12	.	.
Cc1cc(Cl)ccc1NC(=S)Nc1cccnc1	0	29	22	-14	17	.	.
COc1ccc(S(=O)(=O)Nc2cc(SCC(=O)O)c(O)c3ccccc23)cc1	33	1	58*	20	44*	28	-17
Cc1cccc(N2C(=O)c3ccccc3C2=O)n1	7	0	21	-16	24	.	.
O=C(O)c1cc(-c2ccc3c(c2)OCO3)nc2ccccc12	7	0	7	-3	9	.	.
CC1(C(=O)NS(=O)(=O)c2ccc3c(c2)CCO3)CCN1C(=O)Cc1ccc(-c2ccccc2)cc1 (stereo unspecified)	.	0	.	.	.	.	.
Cc1cccc(/C=N/NC(=O)c2cc(Br)ccc2OCc2ccccc2)n1	-10	0	20	23	20	.	.
FC(F)(F)c1cccc(-n2cc(-c3ccccc3)[nH]c2=S)c1	35	0	56*	10	48*	35*	50*
COc1ccccc1CNC(=O)/C(C#N)=C/c1ccc(OC)c(OC)c1OC	24	3	53*	31	46*	45*	-23
Cc1ccc(C(=O)N/N=C\c2ccc([N+](=O)[O-])s2)cn1	40*	0	56*	27	49*	42*	58*	TIM10 conf=-32
Cc1ccc(-c2cc(-c3ccccc3C)[nH]n2)c(O)c1	49*	0	74*	-53	48*	58*	54*	TIM10 conf=57*
CSc1ncccc1C(=O)N1CCC1(C)C(=O)NC(C)C (stereo unspecified)	.	-2	.	.	.	.	.
CCNC(=O)O/N=C(\C)c1sc(-c2ccc(Cl)cc2)nc1C	21	1	57*	-107	60*	54*	64*
COC(=O)C1=CN(c2ccc(C(C)(C)C)cc2)C(N)=C(C#N)C1c1cccc([N+](=O)[O-])c1 (stereo unspecified)	.	-1	.	.	.	.	.
Cc1ccc(/C(N)=N/OC(=O)N2c3ccccc3Sc3ccccc32)cc1	86*	-5	68*	37	63*	50*	46*	TIM10 conf=80*
O=C(Nc1cccc(Cl)c1)Nc1cccc(C(=O)O)c1	-5	5	16	-4	17	.	.
O/C=c1\ccc2cccc3nc(C(F)(F)F)nc1c23	52*	22	50*	17	63*	54*	50*	TIM10 conf=51*
Cc1ccnc(Nc2nc(-c3sc(C)nc3C)cs2)c1	39	27	82*	40	48*	25	58*
CCn1c(=O)c(C(=O)NCc2ccccn2)c(O)c2ccccc21	38	0	60*	48	45*	16	58*
COc1ccc(OC)c(/C=c2\sc3nc(-c4cccs4)nn3c2=O)c1	28	3	53*	-35	49*	37*	47*
OC(COc1ccccc1)CN1CCN(C(c2ccccc2)c2ccccc2)CC1 (stereo unspecified)	0	2	24	20	-11	.	.
Cc1oc(=O)c(NC(=O)c2ccccc2)cc1C(=O)c1ccccc1	53*	3	57*	-31	62*	61*	60*	TIM10 conf=55*
COc1cccc(-c2cnc3c(NC=O)cc(-c4ccncc4)cn23)c1	.	1	.	.	.	.	.
SMILES	TIM10 inh	MPTP block	tim23-1 inh	Mdm2 MdmX PPI	tim10-1 inh	tim10-1 confirm	tim23-1 confirm	others
CNc1ccc(C(=O)c2ccccc2C(=O)O)cc1[N+](=O)[O-]	1	-1	1	8	13	.	.
Nc1ccn([C@@H]2O[C@H](C(=O)N(CCC3=CCCCC3)CC3CC3)[C@@H](O)[C@H]2O)c(=O)n1	.	-1	.	.	.	.	.
Cc1csc2nc(O)c(C(=O)NC3CCCCCC3)c(=O)n12	30	1	65*	23	41*	16	51*
Cc1cc(C)c(S(=O)(=O)c2ccccc2)c(OC(=O)c2ccc(Cl)cc2Cl)n1	52*	1	74*	7	46*	42*	76*	TIM10 conf=-8
S=C(Nc1ccc2nsnc2c1)NC1CCCCC1	54*	8	53*	12	53*	33*	57*	TIM10 conf=22
O=C(Cc1ccccc1)Nc1ccc2oc(-c3ccncc3)nc2c1	-14	0	7	20	0	.	.
COc1ccccc1CCC(=O)Nc1ccc2c(c1)c(=O)n(C)n2C	.	0	.	.	.	.	.
C[C@@]12CCC=C[C@H]1[C@H](c1ccccc1Br)N(Cc1ccccc1)C2=O	40*	0	63*	26	43*	51*	55*	TIM10 conf=48*
CCCc1ccc(/C=C2\C(=O)c3ccccc3C(O)=C2C(=O)OCC)cc1	45*	.	52*	15	66*	66*	57*	TIM10 conf=48*
C[C@@H]1ON(C)[C@H]2C[C@H]3c4[nH]c5ccc(-c6ccc7c(c6)OCO7)cc5c4CCN3C[C@@H]12	.	0	.	.	.	.	.
O=C(N/N=C/c1ccco1)c1ccccc1OCc1ccccc1Cl	42*	5	51*	-4	44*	41*	48*	TIM10 conf=38*
O=[N+]([O-])c1cccc(-c2nc3ccccc3s/c2=N/O)c1	57*	0	82*	12	71*	55*	54*	TIM10 conf=69*
Cc1ccc(/C(N)=N/OC(=O)CCCc2ccccc2)cc1	60*	-1	70*	-9	54*	49*	66*	TIM10 conf=63*
CCOC(=O)CNc1c(-c2ccccc2)nc2ccc(Cl)cn12	40*	1	51*	-4	40*	33*	51*	TIM10 conf=2
Cc1cccn2c(=O)c(C(=O)NC3CCCCC3)c(O)nc12	15	-1	55*	48	43*	-38	44*
